Holding throughout (type): functional
Assay [1] concerns Plasmodium falciparum. Put plainly: GSK_TCMDC: Inhibition of Plasmodium falciparum 3D7 in whole red blood cells, using parasite LDH activity as an index of growth. Test compounds present at 2uM.
For assay [2], the system named is Plasmodium falciparum. Nature of the assay: GSK_TCMDC: Inhibition of Plasmodium falciparum Dd2 in whole red blood cells, using parasite LDH activity as an index of growth. Test compounds present at 2uM.
The next assay has as its system HepG2. Put plainly: GSK_TCMDC: Percent inhibition of human HepG2 cell line. Test compounds present at 10uM.

The structures appear in SMILES notation.

As a reminder, the Inhibition is the percentage by which the read-out fell short of the control. A high value points to a strong effect.

As to `CCOC(=O)CCCCOc1c(OC)cc(Cc2cnc(N)nc2N)cc1OC`, the Inhibition with Plasmodium falciparum [1] came to 95%; in the assay with Plasmodium falciparum [2] it was 0%; in the assay with HepG2, 0%.
Turning to `O=C(NCCN1CCCC1)c1cccc(-c2ccc(-c3nc4cc(F)ccc4[nH]3)cc2)c1`, the Inhibition is reported as 99% in the assay with Plasmodium falciparum [1], 85% in the assay with Plasmodium falciparum [2] and 33% with HepG2.
Take `CS(=O)(=O)Nc1cccc(-c2cnc3[nH]cc(-c4cc(N)cc(C(=O)O)c4)c3c2)c1`: the Inhibition in the assay with Plasmodium falciparum [1] was determined as 96%; with Plasmodium falciparum [2], 96%; in the assay with HepG2 it was 40%.
With `COc1ccc(Nc2nc(N3CCCC3)c3ccccc3n2)cc1.Cl`, the Inhibition with Plasmodium falciparum [1] turned out to be 100%; in the assay on Plasmodium falciparum [2], 98%; with HepG2, 40%.
For `COc1cc2nc(N3CCC(CNC(=O)c4ccc(-c5ccc(C(=O)N(C)C)cc5)c(OCCO)c4)CC3)nc(N)c2cc1OC`, the values for the Inhibition in the assay with Plasmodium falciparum [1], with Plasmodium falciparum [2] and in the assay on HepG2 were 96%, 18% and 10%, respectively.
In the case of `Cc1cccc(C)c1CNc1ccnc2cc(C#N)ccc12.Cl`, the Inhibition in the assay on Plasmodium falciparum [1] worked out at 100%; in the assay on Plasmodium falciparum [2] it was 99%; in the assay with HepG2, 20%.
For the molecule `CCCc1cn2c3c(cc(C(=O)N[C@@H](Cc4ccccc4)[C@H](O)CNC4CCOCC4)cc13)N(C)S(=O)(=O)CC2.O=CO`, the Inhibition is given as 99% in the assay on Plasmodium falciparum [1], 98% with Plasmodium falciparum [2] and 1% with HepG2.
As for `COc1ccc(-c2cccc(NC(=O)c3cccc(C#N)c3)c2)cc1CN1CCN(C)CC1.O=C(O)C(F)(F)F`, the figures for the Inhibition in the assay with Plasmodium falciparum [1], with Plasmodium falciparum [2] and in the assay on HepG2 were 91%, 16% and 25%, respectively.
As to `CN(C)CCC=C1c2ccccc2Sc2c(O)cc(Cl)cc21.O=C(O)/C=C\C(=O)O`, the Inhibition is 100% in the assay with Plasmodium falciparum [1], 80% in the assay on Plasmodium falciparum [2] and 8% in the assay on HepG2.
In the case of `O=C(O)C(F)(F)F.c1ccc2[nH]c(-c3ccc(-c4ccc(CNCCc5ccncc5)cc4)s3)nc2c1`, the values for the Inhibition in the assay on Plasmodium falciparum [1], in the assay with Plasmodium falciparum [2] and in the assay with HepG2 were 100%, 98% and 28%, respectively.
`CC(C)Cn1c(Sc2ccc(C#N)c([N+](=O)[O-])c2)nnc1-c1ccccc1`: the Inhibition is 83% with Plasmodium falciparum [1], 12% in the assay with Plasmodium falciparum [2] and 17% in the assay on HepG2.
As to `COc1ccc(NC(=O)[C@H](CC(C)C)Nc2cc(C)nc(NCCc3ccc(F)cc3)n2)cc1.O=C(O)C(F)(F)F`, the Inhibition in the assay with Plasmodium falciparum [1] stood at 100%; with Plasmodium falciparum [2], 79%; with HepG2, 1%.
As for `COc1cc(C(=O)Nc2cccc(-c3nc4ccccc4[nH]3)c2)cc(OC)c1OC`, the Inhibition worked out at 99% with Plasmodium falciparum [1], 41% in the assay with Plasmodium falciparum [2] and 25% with HepG2.
As to `O=C(NC1CC1)c1ccc(Cn2c(SCc3cccc([N+](=O)[O-])c3)nc3ccccc3c2=O)cc1`, the Inhibition was 91% with Plasmodium falciparum [1], 65% in the assay with Plasmodium falciparum [2] and 12% with HepG2.
Regarding `CCOc1cc(CC)ccc1C1CCN(CCCCNC(=O)c2ccc(NC(=O)c3ccc(C#N)cc3)cc2)CC1`, the Inhibition in the assay with Plasmodium falciparum [1] was found to be 91%; with Plasmodium falciparum [2], 50%; with HepG2, 55%.
For the molecule `O=C(NCC(CCN1CCC(c2c[nH]c3ccccc23)CC1)c1ccccc1)Nc1ccc(Cl)c(Cl)c1` (centres undefined), the Inhibition in the assay with Plasmodium falciparum [1] came to 100%; in the assay with Plasmodium falciparum [2], 53%; with HepG2 it was 46%.
In the case of `Fc1ccc(-c2cncc(-c3ccc(F)cc3)n2)cc1`, the Inhibition in the assay with Plasmodium falciparum [1] was determined as 99%; with Plasmodium falciparum [2] it was 94%; in the assay on HepG2, 7%.
As to `O=C(O)C(F)(F)F.c1cc(-c2ccc(CNCc3ccsc3)cc2)cc(-c2nc3ccccc3[nH]2)c1`, the Inhibition in the assay on Plasmodium falciparum [1] came out at 100%; in the assay with Plasmodium falciparum [2], 82%; with HepG2, 46%.
The corresponding values for `Cn1cncc1C(=O)Nc1ccc(-c2ccc(-c3nc4cc(C(F)(F)F)ccc4[nH]3)cc2)cc1` are 100%, 33% and 24%.
Regarding `CCc1ccc(C(=O)Nc2cccc(CN3CCCN(Cc4ccc(O)cc4)CC3)c2)cc1.O=C(O)C(F)(F)F`, the Inhibition with Plasmodium falciparum [1] turned out to be 100%; in the assay with Plasmodium falciparum [2], 74%; in the assay on HepG2, 11%.
Regarding `COc1cc2nc(N(C)Cc3cc4c(Cl)cccc4s3)nc(N)c2cc1OC.Cl`, the Inhibition is 90% in the assay with Plasmodium falciparum [1], 27% in the assay on Plasmodium falciparum [2] and 32% in the assay with HepG2.
Regarding `N#Cc1ccc(N2CCN(Cc3ccc(-c4ccc(-c5nc6cc(C(F)(F)F)ccc6[nH]5)s4)cc3)CC2)nc1.O=C(O)C(F)(F)F`, the figures for the Inhibition in the assay with Plasmodium falciparum [1], in the assay with Plasmodium falciparum [2] and with HepG2 were 100%, 73% and 13%, respectively.
The corresponding values for `Cl.c1ccc(-c2nc3ccccc3[nH]2)c(Nc2ccnc3cc(-c4nccs4)ccc23)c1` are 100%, 98% and 0%.
For `N=C(N)NN=Cc1ccccc1OCc1ccccc1Cl`, in that order: 100%, 30% and 14%.
The corresponding values for `O=C(Cn1c(CCc2cccc(F)c2F)nc(=O)c2ccccc21)N(CCN1CCCC1)Cc1ccc(-c2ccc(C(F)(F)F)cc2)cc1.O=C(O)C(O)C(O)C(=O)O` are 100%, 37% and 63%.
Turning to `Cl.Cn1nc(C(F)(F)F)cc1-c1ccc(C(=O)Nc2ccc3c(c2)CNCC3(C)C)s1`, the Inhibition with Plasmodium falciparum [1] was 88%; with Plasmodium falciparum [2] it was 36%; with HepG2 it was 10%.
For the molecule `Br.CCCC1N=C(N)N=C(N)N1c1ccc(C)cc1` (centres undefined), the Inhibition with Plasmodium falciparum [1] was found to be 94%; in the assay on Plasmodium falciparum [2] it was 2%; with HepG2, 1%.
For `COc1cc(C(=O)NC2CCN(Cc3ccccc3)CC2)ccc1-c1cc2cc(Cl)c(Cl)cc2[nH]1.O=C(O)C(F)(F)F`, in that order: 100%, 100% and 33%.

These data come from ChEMBL document CHEMBL1157539, “Thousands of chemical starting points for antimalarial lead identification” (Nature, 2010).
